# ERa SRC1 inh = blocks coactivator binding to human estrogen receptor alpha; TR-FRET ER-alpha LBD / SRC-1 peptide, estradiol-bound; inhibition, % at 25.6 µM; hit rate 1.7% among 86,000; P03372; in the data active = inhibition above about 50%;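 also: 0% = receptor plus peptide control and 100% = peptide only without receptor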
# ERa SRC1 pot = ER-alpha (human) coactivator binding potentiation; hit rate 1.3% among 86,000; coactivator binding (% of control), % at 25.6 µM; P03372; AID 639; TR-FRET ERalpha-LBD/SRC-Cy5 coactivator binding, 2 h; 100 = basal binding, no effect; in the data active = activity above about 200%;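 also: binding measured in presence of low estradiol as agonist stimulus; 0% = peptide alone without receptor and 100% = receptor with peptide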
# Smad3 FoxH1 inh = Smad3 (human) transcription factor binding inhibition. P84022. TR-FRET Smad3/Dy647-FoxH1 peptide binding, europium anti-His. inhibition, % at 25 µM. hit rate 0.29% among 88,000;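 active = compounds that reduce the energy-transfer binding signal between the protein and its labelled peptide by more than half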;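 also: 0% = Smad3 plus labelled peptide maximal FRET and 100% = peptide-only background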
# Calb biofilm kill = kills Candida albicans biofilms; C. albicans biofilm + clotrimazole, Alamar Blue; inhibition, % at 6 µM; hit rate 0.14% among 85,000; AID 834;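 active = inhibition above 20%; inactive = inhibition below 20%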;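 also: preformed 24 hr biofilms exposed to compound for 48 hr; 0% = biofilm without compound and 100% = blank killed by clotrimazole plus chlorhexidine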
# ERb SRC1 inh = blocks coactivator binding to human estrogen receptor beta | TR-FRET ER-beta LBD / SRC1-Cy5 peptide binding; receptor agonist-loaded with 1 µM estradiol | inhibition, % at 25.6 µM | hit rate 1.3% among 86,000 | AID 633;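 active = compounds whose percent inhibition of the receptor-coactivator binding signal exceeds about 50% in the single-dose screen, limit read from the data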;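 also: 0% = receptor plus peptide wells without compound and 100% = peptide-only wells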
# Target sequence (Q92731 whole entry, looked up, the tested form may be a part): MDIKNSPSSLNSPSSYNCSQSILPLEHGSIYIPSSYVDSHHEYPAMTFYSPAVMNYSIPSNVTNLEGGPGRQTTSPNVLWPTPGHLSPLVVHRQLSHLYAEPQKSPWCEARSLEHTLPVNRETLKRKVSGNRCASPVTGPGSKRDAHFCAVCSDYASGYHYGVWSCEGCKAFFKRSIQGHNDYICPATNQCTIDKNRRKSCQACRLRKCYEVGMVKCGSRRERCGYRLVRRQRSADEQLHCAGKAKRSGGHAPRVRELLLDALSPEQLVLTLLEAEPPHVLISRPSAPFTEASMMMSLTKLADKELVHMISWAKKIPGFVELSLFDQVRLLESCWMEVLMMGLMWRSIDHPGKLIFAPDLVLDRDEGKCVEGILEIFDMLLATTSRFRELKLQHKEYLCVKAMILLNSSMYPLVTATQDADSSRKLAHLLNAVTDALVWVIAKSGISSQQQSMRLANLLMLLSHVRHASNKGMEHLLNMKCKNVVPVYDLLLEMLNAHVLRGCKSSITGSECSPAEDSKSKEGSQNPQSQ
# Active calls of the source: *; x = no result shown; + = active, no number; [ ] = dose if it differs, or a comment. Rows were chosen to be rich in hits. Some 3.8% of all compounds tested hit in one or more screens of this group.
SMILES,ERa SRC1 inh,ERa SRC1 pot,Smad3 FoxH1 inh,Calb biofilm kill,ERb SRC1 inh
Cc1ccc(-c2nnc(CSc3nc4cc5c(cc4cc3C)OCO5)o2)cc1,77*[fluorescence artefact?],206*[fluorescence artefact?],2,4,60*
O=C(Nc1ccccc1)c1ccc2nc(-c3ccco3)c(-c3ccco3)nc2c1,90*[fluorescence artefact?],35,4,0,88*[fluorescence artefact?]
CN(C)c1ccc(/C=c2\sc3nc(-c4ccccc4)nn3c2=O)cc1,69*[fluorescence artefact?],52,-3,5,34
COc1cc(OC)cc(C(=O)OCc2cc3ccccc3[nH]c2=O)c1,-12,499*[fluorescence artefact?],-17,4,8
CCC(=O)c1coc2ccc(O)cc12,67*[fluorescence artefact?],45,-3,3,78*[fluorescence artefact?]
N[C@@](CC(=O)O)(Cc1ccccc1)C(=O)O,x,x,-4,x,x
C/C(=N\O)c1ccc2cc(Br)c3ccccc3c2c1,x,x,12,x,x
c1cncc(-c2nc3cc(Cc4ccc5oc(-c6cccnc6)nc5c4)ccc3o2)c1,-34,207*[fluorescence artefact?],10,5,11
CCCC(=O)Nc1ccc(-c2nc3cc(C)ccc3o2)cc1,-13,125,8,1,-15
c1ccc2c(c1)nc(Nc1ccc3c(c1)OCO3)c1nnnn12,57*[fluorescence artefact?],98,8,5,23
Cc1ccc(NC(=O)CN(C)S(=O)(=O)c2cccc3cccnc23)cc1,-5,110,5,23*,-7
CCOC(=O)c1sc(C)c2c1NC(c1ccc(N(C)C)cc1)NC2=O (centres undefined),11,216*[fluorescence artefact?],-3,4,12
Cn1c(=O)c2c(nc(SCC(=O)N(C3CCCCC3)C3CCCCC3)n2C)n(C)c1=O,-4,155,9,5,0
Cc1cccc(Nc2nn3c(=O)c4ccccc4nc3s2)c1,66*[fluorescence artefact?],221*[fluorescence artefact?],-18,-2,58*[fluorescence artefact?]
Cc1cc(C)n(-c2nc(Nc3ccccc3)nc(-n3nc(C)cc3C)n2)n1,63*[fluorescence artefact?],248*,17,1,55*[fluorescence artefact?]
Cc1ccc(C)c(OCC(=O)Nc2nonc2NC(=O)COc2cc(C)ccc2C)c1,63*[fluorescence artefact?],64,-1,8,22
COc1ccc(C(c2nnnn2CCc2ccccc2)N2CCN(C3CCCC3)CC2)cc1OC (centres undefined),-1,102,-2,5,93*[fluorescence artefact?]
CCCCn1cnc2c(c(CC#N)nn2-c2ccccc2)c1=N,x,x,10,x,x
COc1ccc(CCn2c(=N)c(C(=O)NCc3ccco3)cc3c(=O)n4ccccc4nc32)cc1OC,35,67,16,7,34
O=C(NC1CCCC1)c1ccc(CS(=O)(=O)c2ccc(Br)cc2)o1,2,113,-4,6,-7
O=C(NCc1ccccc1)c1ccc2nccnc2c1,16,90,-1,5,1
CCOC(=O)c1[nH]c(C)c(C(=O)N2CCN(C(=O)OCC)CC2)c1CC,99*[fluorescence artefact?],114,5,6,-4
COc1cc(NC(=O)c2ccccc2)c(OC)cc1NC(C)=O,-45,88,3,0,-4
O=C(NCc1ccco1)c1cccn2c(=O)c3cc4ccccc4cc3nc12,61*[fluorescence artefact?],138,5,-5,48
Cc1cccc(NC(=O)CSc2nc3ccccc3c3nc(CCc4c(C)n[nH]c4C)nn23)c1,67*[fluorescence artefact?],31,10,7,45
SMILES,ERa SRC1 inh,ERa SRC1 pot,Smad3 FoxH1 inh,Calb biofilm kill,ERb SRC1 inh
Clc1ccc2nc(CSc3nc4ccccc4o3)cn2c1,0,102,-2,2,-10
O=S(=O)(N1CCCCC1)n1nnc2ccccc21,-8,89,0,5,-5
CCOC(=O)c1c2c(c(=S)n(-c3ccccc3)c1N)CCC2,8,87,2,4,7
CC(C)(C)c1c2c(c(C(C)(C)C)c3c1OCN(Cc1ccccc1)C3)OCN(Cc1ccccc1)C2,x,x,42,x,x
O=C(CSc1ncnc2c1oc1ccccc12)Nc1cccc(Cl)c1,6,373*[fluorescence artefact?],23,7,26
O=C(O)/C=C/c1c2ccc(=O)c(O)c-2oc2c(O)c(O)ccc12,x,x,0,x,x
COc1ccc(-c2nn(-c3ccccc3)cc2/C=N/N2C(=O)CSC2=S)cc1,-21,313*[fluorescence artefact?],-5,9,-1
CC(C)c1nnc(NC(=O)CCC(=O)NCC2CCCO2)s1 (centres undefined),-1,113,-1,5,-2
O=S(=O)(NCC(O)COCc1ccco1)c1cccs1 (centres undefined),53*[fluorescence artefact?],90,-3,2,50*
COC(=O)c1ccc(Cn2cnc3c(sc4nc(N5CCOCC5)c5c(c43)CCCC5)c2=O)o1,10,203*,-5,-2,36
Cn1c(=O)c2ncn(CC(=O)Nc3ccc4oc(-c5cccc6ccccc56)nc4c3)c2n(C)c1=O,75*[fluorescence artefact?],44,-1,6,36
CCOC(=O)N1CCC(NC(=O)c2cccn3c(=O)c4cc(Br)ccc4nc23)CC1,60*[fluorescence artefact?],288*[fluorescence artefact?],0,1,42
N#Cc1ccc(Oc2nc(C(N)=O)cc(-c3ccccc3)n2)cc1,15,100,-7,-2,-3
O=C1C(N2CCOCC2)=C(n2nnc3ccccc32)C(=O)c2ccccc21,-19,97,52*,4,-14
CC(C)[C@H](N)c1nnc(SC/C=C/c2ccccc2)o1,-6,101,9,7,-3
O=c1c2cc(N3CCOCC3)ccc2[nH]c(=S)n1Cc1cccc(Cl)c1,3,127,-31,7,0
O=C(COC(=O)C1CCN(S(=O)(=O)c2cc([N+](=O)[O-])ccc2Cl)CC1)Nc1ncc(Cl)cc1Cl,78*[fluorescence artefact?],18,27,9,80*[fluorescence artefact?]
CCOC(=O)Cc1csc(SCC(=O)Nc2sc3c(c2C(N)=O)CCC3)n1,92*[fluorescence artefact?],61,4,9,82*[fluorescence artefact?]
Cc1cc(NS(=O)(=O)c2ccc(Nc3nc(-c4sc(N)nc4C)cs3)cc2)no1,22,55,-4,7,56*[fluorescence artefact?]
O=C(O)CSCc1cccc2ccccc12,x,x,0,x,x
CCOc1cccc2cc(C(=O)Nc3cc(C)on3)c(=O)oc12,33,468*[fluorescence artefact?],-55,3,29
C[C@@H]1Oc2ccc(C(=O)C[C@@H](C(=O)O)c3ccc4c(c3)OCO4)cc2O1,x,x,-5,x,x
O=C(NCCCN1CCc2ccccc2C1)C1CCN(c2nnc(-n3cccc3)s2)CC1,72*[fluorescence artefact?],88,-8,12,33
Cc1nc2ccccc2n1CCc1nc2c3ccccc3nc(SCC(=O)NCc3ccco3)n2n1,48,194,-1,6,7
O=C(NCc1ccc2c(c1)OCO2)c1cc2c(s1)CSC2,27,74,-14,8,31
O=C(Nc1ccc2c(c1)OCO2)c1cc2ncc(Br)cn2n1,77*[fluorescence artefact?],71,9,2,67*[fluorescence artefact?]
Nc1c(Cl)cc(Cl)cc1C(=O)OCC(=O)NC1CC1,40,59,4,2,55*
CC(C)(N=NC(C)(C)C1=NCCN1)C1=NCCN1,x,x,22,x,x
COC(=O)c1ccc(CSc2ncnc3c2oc2ccccc23)o1,41,234*[fluorescence artefact?],62*[fluorescence artefact?],0,56*[fluorescence artefact?]
CN(Cc1cc(C(C)(C)C)cc(Br)c1O)Cc1cc(C(C)(C)C)cc(Br)c1O,x,x,96*,x,x

# Source: PubChem BioAssay
